Measurements taken from PubChem BioAssay AID624330 (Southern Research Specialized Biocontainment Screening …, 2012).
Where “and” joins values, the source holds several entries; their conditions need not be identical. Equal entries are not always repeated. The whole screen tested about 340,000 compounds, of which about 2,100 (0.62%) were called active.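 Rule for the calls: active = first-screen hits whose inhibition reached a set limit at any dose in the follow-up dose series; inconclusive = inhibition above the set first-screen limit but never retested; inactive = the rest.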 Only a sample is shown. Results with a measured potency or affinity are listed apart.

molecular target: Rac GTPase-activating protein 1 (Homo sapiens) (UniProt Q9H0H5); test: blockers of MgcRacGAP-driven Rac1 GTP hydrolysis – biochemical, ADP Hunter fluorescence, primary and confirmatory, confirmation (AID 624330); conditions: MgcRacGAP-stimulated Rac1 GTP hydrolysis, at 30 µM, active compounds read high, GST-tagged Rac1 F28L mutant substrate;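 note: fluorescence reports GDP produced by GAP-driven GTP hydrolysis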
Sequence (Q9H0H5 whole entry, looked up): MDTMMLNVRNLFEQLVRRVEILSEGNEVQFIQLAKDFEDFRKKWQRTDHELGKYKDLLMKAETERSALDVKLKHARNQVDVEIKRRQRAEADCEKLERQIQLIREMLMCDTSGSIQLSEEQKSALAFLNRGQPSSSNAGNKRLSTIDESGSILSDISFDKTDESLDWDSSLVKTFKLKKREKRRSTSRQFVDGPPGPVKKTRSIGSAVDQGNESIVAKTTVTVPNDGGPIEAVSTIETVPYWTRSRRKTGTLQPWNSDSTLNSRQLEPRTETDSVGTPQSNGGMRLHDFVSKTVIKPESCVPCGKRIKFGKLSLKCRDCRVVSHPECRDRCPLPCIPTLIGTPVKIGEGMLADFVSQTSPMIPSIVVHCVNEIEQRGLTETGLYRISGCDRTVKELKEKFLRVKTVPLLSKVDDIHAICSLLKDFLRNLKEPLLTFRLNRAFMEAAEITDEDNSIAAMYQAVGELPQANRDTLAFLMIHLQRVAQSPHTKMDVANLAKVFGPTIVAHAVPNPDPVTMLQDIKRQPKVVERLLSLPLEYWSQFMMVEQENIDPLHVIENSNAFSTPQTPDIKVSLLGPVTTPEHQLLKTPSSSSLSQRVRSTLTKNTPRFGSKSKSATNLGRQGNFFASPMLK

inhibition, inactive:
COc1cccc(NC(=O)CN(C)C(=O)C(CCSC)NC(=O)c2ccco2)c1 (stereo unspecified) 1.87%
Cc1nn(C)c(=S)[nH]c1=S -2.65%
O=C(NCc1nc2ccccc2[nH]1)c1cccc(S(=O)(=O)N2CCCCC2)c1 1.53%
Cc1c(C(=O)N/N=C/c2cccnc2)sc(N)c1C#N 6.19%
COc1cc(/C=N/NC(=O)c2sc(N)c(C#N)c2C)cc(Br)c1O 11.7%
COc1ccc(C(=O)NC2=Nc3ccccc3N=C(C)C2c2ccccc2)cc1 (stereo unspecified) 0.78%
Nc1cc(N)nc(SCC(=O)N2CCN(S(=O)(=O)c3ccccc3)CC2)n1 7.76%
c1ccc2c(c1)Nc1cc3ccccc3cc1O2 -1.21%
CCOc1cc(/C=N\NC(=O)Cn2nnc3ccccc32)ccc1O 28.1%
Cc1cccc(C(C)n2nnc3ccccc32)c1O (stereo unspecified) 6.53%
COc1cccc(/C=N/NC(=O)CCn2nnc3ccccc32)c1 1.99%
COc1ccc(/C=N/NC(=O)Cn2nnc3ccccc32)cc1OC 3.04%
COc1ccc(/C=N/NC(=O)C(C)n2nnc3ccccc32)cc1OC (stereo unspecified) 8.77%
COc1ccc(/C=N/NC(=O)CCn2nnc3ccccc32)cc1 15.9%
COc1ccc(C(O)c2nc3ccccc3n2C)cc1OC (stereo unspecified) 3.18%
COc1cccc(/C=N/NC(=O)C(C)n2nnc3ccccc32)c1 (stereo unspecified) 9.47%
O=C(c1ccnc(Cl)c1)N1CCCC(Nc2ccc(F)cc2)C1 (stereo unspecified) 6.71%
CCc1nnc(NC(=O)CSc2nnc(C3CC3)n2C)s1 3.03%
Cc1ccc(OC/C(O)=C(\C#N)c2nc3ccccc3s2)cc1 0.24%
CN(C1CCS(=O)(=O)C1)S(=O)(=O)c1ccc(N2CCCC2=O)cc1 (stereo unspecified) 14.4%
COc1ccc(CCNC(=O)C(=O)NCC2CCCN2S(=O)(=O)c2ccccc2)cc1OC (stereo unspecified) 1.68%
CC(NC(=O)Nc1ccc([N+](=O)[O-])cc1)C(c1cccs1)N1CCCC1 (stereo unspecified) 8.33%
COc1ccc(/C=N/NC(=O)CCn2c3ccccc3c3ccccc32)cc1O 11.7%
COc1ccc(/C=N/NC(=O)CCn2c3ccccc3c3ccccc32)cc1OC -2.76%
COc1ccc(CCc2ccc3cc(OC)ccc3n2)cc1 1.87%
O=C(O)c1ccccc1C(=O)N(Cc1ccccc1)Cc1ccccc1 4%
CC(C)[C@H](N)c1cn([C@@H](CO)C(=O)N2CCNCC2)nn1 6.71%
CCCc1c(C(=O)N/N=C/c2ccc3c(c2)OCO3)nnn1-c1nonc1N 3.5%
CC(C#N)(NC(=O)CN1CCN(S(=O)(=O)c2cccc(F)c2)CC1)C1CC1 (stereo unspecified) 23.8%
COc1ccc(CCC(=O)N2CCN(S(=O)(=O)c3ccc(OC)c([N+](=O)[O-])c3)CC2)cc1 14.3%
Cc1nc2ncnn2c(C)c1CCC(=O)NCCc1ccccc1 3.16%
Cc1ccc([N+](=O)[O-])c2c1C(N1CCCC1)C(C)(C)O2 (stereo unspecified) 5.51%
N#Cc1ccccc1NC(=O)CN1CCN(Cc2ccccc2)CC1 -4.52%
COC(=O)c1ccc(C)c(-n2c(C)cc(C=O)c2C)c1 2.91%
COC(=O)N1CCN(c2ccc(Cl)c(Cl)c2)CC1 6.48%
Clc1cccc(N2CCN(CCCN3CCN(c4ccccc4)CC3)CC2)c1 7.52%
CCOC(=O)N1CCN(c2ccc(Cl)c(Cl)c2)CC1 -6.41%
NC(=O)CN1CCN(c2cccc(Cl)c2)CC1 6.34%
COc1ccc(NC(=O)c2ccc3ccccc3n2)cc1S(=O)(=O)N1CCCCC1 3.75%
O=C(O)C(O)Cc1c[nH]c2ccccc12 (stereo unspecified) 5.43%
Cc1ccc(S(=O)(=O)Nc2ccccc2N=Cc2ccc([N+](=O)[O-])cc2[N+](=O)[O-])cc1 4.67%
COc1ccc2nc(NC(=O)CN3CCN(C)CC3)sc2c1 14.5%
O=C(CN1CCN(c2ccccn2)CC1)Nc1nc2ccccc2s1 12.2%
CCOc1ccc2nc(NC(=O)CN3CCN(CC)CC3)sc2c1 5.24%
CCCN1CCN(CC(=O)Nc2nc3ccccc3s2)CC1 12.4%
CCOC(=O)N1CCN(CC(=O)Nc2nc3ccccc3s2)CC1 -4.03%
O=C(CN1CCN(Cc2ccccc2)CC1)Nc1nc2ccccc2s1 14%
Cc1[nH]nc(N=CC2=C(O)CC(c3ccco3)CC2=O)c1-c1ccccc1 (stereo unspecified) -2.48% and -0.93%
CNC(=O)c1cc(C(=O)c2ccc(F)cc2Cl)c[nH]1 4.17%
CC1CCCCC1NC(=O)C1CC=CCC1C(=O)O (stereo unspecified) -1.3%
CCC1=C(OC(=O)N(CC)CC)N2C(=O)OC(=NCC(=O)OC)[C@]2(Cc2ccccc2)[C@H]2C1=CC[C@H]1C(=O)N(C)C(=O)[C@H]12 0.87%
COc1ccc(N2CCN(C(=S)NCCc3ccccc3)CC2)cc1 5.11%
O=C(CN1CCN(c2ccc(F)cc2)CC1)Nc1ccccc1C(=O)NCCc1ccccc1 9.18%
O=C(NC(=S)N1CCN(c2ccccc2)CC1)c1ccco1 5.3%
O=C(NC(=S)N1CCN(c2ccc([N+](=O)[O-])cc2)CC1)c1ccco1 13.1%
S=C(NCCc1ccccc1)N1CCN(C(=S)NCCc2ccccc2)CC1 1.96%
O=C(CN1CCN(S(=O)(=O)c2ccccc2)CC1)Nc1ccccc1C(=O)NC1CC1 4.29%
O=C(CN1CCN(c2ccccc2)CC1)Nc1ccccc1C(=O)NCCc1ccccc1 15.8%
CC1CCN(CC(=O)Nc2ccccc2C(=O)NC2CC2)CC1 3.3%
O=C1CN(C(=O)CNCc2ccc(Cl)cc2)c2ccccc2N1 31.7%
CCCC(C(=O)Nc1ccc(S(=O)(=O)N2CCOCC2)cc1)c1ccccc1 (stereo unspecified) 4.26%
